In the supplement of paper PMC10981050:
Where “and” joins values, the source holds several entries; their conditions need not be identical. Equal entries are not always repeated. Structures can show the parent of a compound that is named as a salt.

How the values were obtained:
Test in all cases: cell viability relative to vehicle control; higher = less cytotoxic
Details in all cases: 10 µM
K562 = tested on: K562
Procedure, shortened: (§1)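 CRISPR-edited mutant clones and isogenic wild-type clones from four leukaemia lines were screened against Selleck bioactive, kinase and epigenetic probe libraries, with identity-inconsistent compounds excluded. Each compound was acoustically dispensed at a single 10 µM dose into 384-well plates holding 2000 cells in 50 µL medium per well. After 48 h the supernatant was removed and CellTiter-Glo luminescence was read. Viability was expressed as percent of the on-plate vehicle control and analysed in Genedata Screener.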

MARIMO = tested on: MARIMO
Procedure, shortened: as §1

MOLM14 = tested on: MOLM14
Procedure, shortened: as §1

OCI-AML2 = tested on: OCI-AML2
Procedure, shortened: as §1

Row | SMILES | cell viability (K562; SRSF2 genotype: SRSF2 P95H/wt) | cell viability (K562; SRSF2 genotype: SRSF2 wt/wt) | cell viability (MARIMO; SRSF2 genotype: SRSF2 P95H/wt) | cell viability (MARIMO; SRSF2 genotype: SRSF2 wt/wt) | cell viability (MOLM14; SRSF2 genotype: SRSF2 P95H/wt) | cell viability (MOLM14; SRSF2 genotype: SRSF2 wt/wt) | cell viability (OCI-AML2; SRSF2 genotype: P95H/wt) | cell viability (OCI-AML2; SRSF2 genotype: wt/wt)
1 | O=C(c1ccc(F)cc1)C1CCN(CCn2c(=O)[nH]c3ccccc3c2=O)CC1 [Ketanserin (Vulketan Gel)] | 98.1% and 104% | 103% | 102% | 106% | 107% | 107% | 105% | 109%
2 | COc1cc2c(c(OC)c1OC)-c1c(cc3c(c1OC)OCO3)C[C@H](C)[C@](C)(O)[C@H]2OC(=O)c1ccccc1 [Schisantherin A] | 102% and 111% | 97.5% | 89.3% | 102% | 100% | 102% | 106% | 102%
3 | Nc1ccn([C@@H]2O[C@H](CO)[C@@H](O)[C@H]2O)c(=O)n1 [Cytidine] | 101% and 86.3% | 84.4% | 82.5% | 89.9% | 81% | 89.2% | 82.5% | 86.6%
4 | CNC(=O)c1c(C)oc2cc(Oc3ncnc4cc(OC)c(OC)cc34)ccc12 [Fruquintinib] | 101% and 96.7% | 97.1% | 98.6% | 99.7% | 95.8% | 105% | 84.3% | 85.4%
5 | CC(C)=CCOc1ccc(/C=C/C(=O)c2ccc(OCC=C(C)C)cc2OCC(=O)O)cc1 [Sofalcone] | 100% and 101% | 107% | 105% | 101% | 84.9% | 94.5% | 106% | 118%
6 | Cc1[nH]c2ccccc2c1CCNCc1ccc(/C=C/C(=O)NO)cc1 [Panobinostat (LBH589)] | 1.37% and 8.1% | 2.36% | 3.16% | 7.58% | 0.67% | 0.53% | 1.13% | 1.48%
7 | N#CC(=Cc1ccc(O)c(O)c1)C(=O)NCc1ccccc1 [AG-490 (Tyrphostin B42)] | 101% and 99.8% | 91% | 78.5% | 92.8% | 95.9% | 103% | 90.4% | 93.7%
8 | C=C1[C@H](OC(=O)/C=C(\C)CC)C[C@@H](C(C)C)[C@@H]2[C@@H]([C@@H](C)OC(C)=O)C(=O)C[C@@H]12 [Tussilagone] | 83% and 91.6% | 89.5% | 57% | 53.2% | 64.5% | 71.3% | 56.6% | 77.6%
9 | O=C(/C=C/c1ccc(O)c(O)c1)O[C@@H]1C[C@](O)(C(=O)O)C[C@@H](O)[C@H]1O [Chlorogenic acid] | 102% and 109% | 99.4% | 99.4% | 108% | 104% | 102% | 99% | 102%
10 | Cc1nc2cccc(N)c2c(=O)n1C1CCC(=O)NC1=O (centres undefined) [Avadomide(CC-122)] | 108% and 111% | 111% | 102% | 92.7% | 99.2% | 98.2% | 159% | 169%
11 | CCOC(=O)/C=C/c1ccc(O)c(O)c1 [Ethyl caffeate] | 88.5% and 88.6% | 95% | 44.4% | 80.5% | 78.1% | 78.1% | 76.8% | 77.7%
12 | NCCc1ccc(O)c(O)c1 [Dopamine hydrochloride (Inotropin)] | 89% and 91.3% | 93.1% | 88.6% | 103% | 80.9% | 100% | 99.9% | 105%
13 | Cc1c(Cl)cccc1Nc1ccccc1C(=O)O [Tolfenamic acid] | 103% and 101% | 101% | 107% | 102% | 99.8% | 102% | 106% | 106%
14 | NC(=O)CCCSc1nc(N)nc(-c2c(Cl)cc3c4c(cccc24)COC3)n1 | 18.9% and 27.3% | 22.6% | 29.3% | 24.6% | 2.36% | 2.58% | 16.6% | 19.6%
15 | Clc1ccc(CCC(Cn2ccnc2)Sc2c(Cl)cccc2Cl)cc1 (centres undefined) [Butoconazole nitrate] | 74.1% and 80.8% | 75.7% | 75.8% | 83.9% | 79.7% | 75.7% | 71.5% | 69.6%
16 | COc1cc(C2Oc3cc([C@H]4Oc5cc(O)cc(O)c5C(=O)[C@@H]4O)ccc3OC2CO)ccc1O (some centres undefined) [Silibinin (Silybin)] | 95% and 94% | 92.2% | 97.5% | 110% | 98.8% | 98.4% | 104% | 116%
17 | OCC(O)C(O)C(O)C(O)CO (centres undefined) [Allitol] | 111% and 98.4% | 111% | 107% | 101% | 108% | 103% | 109% | 99.3%
18 | C[C@H]1COc2c(N3CCN(C)CC3)c(F)cc3c(=O)c(C(=O)O)cn1c23 [Levofloxacin (Levaquin)] | 95.5% and 83.8% | 87.5% | 90.4% | 101% | 95.2% | 88% | 87.3% | 88.3%
19 | Cc1ccc(Sc2ccccc2N2CCNCC2)c(C)c1 | 2.01% and 3.74% | 2.31% | 6.07% | 11.2% | 3.31% | 3.18% | 0.2% | 0.89%

Row | SMILES | cell viability (K562; SRSF2 genotype: SRSF2 P95H/wt) | cell viability (K562; SRSF2 genotype: SRSF2 wt/wt) | cell viability (MARIMO; SRSF2 genotype: SRSF2 P95H/wt) | cell viability (MARIMO; SRSF2 genotype: SRSF2 wt/wt) | cell viability (MOLM14; SRSF2 genotype: SRSF2 P95H/wt) | cell viability (MOLM14; SRSF2 genotype: SRSF2 wt/wt) | cell viability (OCI-AML2; SRSF2 genotype: P95H/wt) | cell viability (OCI-AML2; SRSF2 genotype: wt/wt)
20 | CC(C)=CCC[C@](C)(O[C@@H]1O[C@H](CO)[C@@H](O)[C@H](O)[C@H]1O)[C@H]1CC[C@]2(C)[C@@H]1[C@H](O)C[C@@H]1[C@@]3(C)CC[C@H](O[C@@H]4O[C@H](CO)[C@@H](O)[C@H](O)[C@H]4O[C@@H]4O[C@H](CO)[C@@H](O)[C@H](O)[C@H]4O)C(C)(C)[C@@H]3CC[C@]12C [Ginsenoside Rd] | 99.2% and 91.3% | 93.4% | 94% | 96.8% | 91.8% | 94.5% | 88% | 103%
21 | NC(=O)c1cccnc1 [Nicotinamide (Vitamin B3)] | 106% and 112% | 113% | 107% | 103% | 105% | 104% | 104% | 111%
22 | CCOc1ccc(Cc2cc([C@@H]3O[C@H](CO)[C@@H](O)[C@H](O)[C@H]3O)ccc2Cl)cc1 [Dapagliflozin] | 93.8% and 97.1% | 105% | 102% | 96.9% | 95.9% | 99.4% | 97.7% | 105%
23 | COC(=O)[C@H](c1ccccc1Cl)N1CCc2sccc2C1 [Clopidogrel (Plavix)] | 98.2% and 98.5% | 94.4% | 78.9% | 101% | 94.1% | 96.9% | 85.4% | 93.4%
24 | C#Cc1cccc(Nc2ncnc3cc(OC)c(OCCCCCCC(=O)NO)cc23)c1 | 1.25% and 12.2% | 3.12% | 9.16% | 8.09% | 1.03% | 0.53% | 1.68% | 2.66%
25 | CN1CCN(Cc2ccc(-c3cnc4[nH]cc(-c5ccc6[nH]ccc6c5)c4c3)cc2)CC1 | 2.18% and 1.72% | 2.36% | 0.62% | 0.44% | 0.32% | 0.4% | 0.33% | 0.41%
26 | CC(Oc1cc(-c2cnn(C3CCNCC3)c2)cnc1N)c1c(Cl)ccc(F)c1Cl [(S)-crizotinib] | 85.7% and 81% | 74.8% | 84.4% | 92% | 78.2% | 86.2% | 88.8% | 75.3%
27 | CCC(=O)O[C@]1(C(=O)CCl)[C@@H](C)C[C@H]2[C@@H]3C[C@H](F)C4=CC(=O)C=C[C@]4(C)[C@@]3(F)[C@@H](O)C[C@@]21C [Halobetasol Propionate] | 92.5% and 97.2% | 89% | 101% | 98.1% | 76.3% | 85.8% | 99.3% | 105%
28 | COc1cccc2c1C(=O)c1c(O)c3c(c(O)c1C2=O)C[C@@](O)(C(=O)CO)C[C@@H]3O[C@H]1C[C@H](N)[C@H](O[C@@H]2CCCCO2)[C@H](C)O1 [Pirarubicin] | 9.97% and 17.9% | 15.8% | 5.07% | 2.51% | 0.15% | 0.13% | 0.2% | 0.51%
29 | CC(C)[C@H](O)C(=O)N[C@@H](C)C(=O)N[C@@H]1C(=O)N(C)CCc2ccccc21 | 106% and 107% | 106% | 96% | 107% | 109% | 105% | 101% | 111%
30 | CN1CCN(CCCN2c3ccccc3Sc3ccc(C(F)(F)F)cc32)CC1 [Trifluoperazine 2HCl] | 25.7% and 36.9% | 46.2% | 52.5% | 50.8% | 45.9% | 58.7% | 47.6% | 46.7%
31 | CCN(CC)CCOC(=O)c1ccc(N)cc1 [Procaine] | 100% and 99% | 102% | 99.6% | 108% | 107% | 105% | 104% | 101%
32 | O=C(O)CCCNC(=O)c1cccnc1 [Pikamilone] | 109% and 105% | 119% | 97.1% | 105% | 99.9% | 106% | 114% | 118%
33 | Nc1ncnc2c1ncn2[C@@H]1O[C@H](CO)[C@@H](O)[C@@H]1O [Vidarabine (Vira-A)] | 94.6% and 101% | 97% | 89.9% | 93.4% | 92.5% | 96.1% | 101% | 102%
34 | CC(=O)OC1CC2(C)C(CC(O)C3C4(C)CCC(O)C(C)C4CCC32C)C1=C(CCC=C(C)C)C(=O)O (centres undefined) [Fusidine] | 96.3% and 99.9% | 89.4% | 97.5% | 98% | 98.9% | 96.8% | 94.2% | 99.2%
35 | OC(c1ccccc1)(c1ccccc1)C12CC[N+](CCOCc3ccccc3)(CC1)CC2 [Umeclidinium bromide] | 81.8% and 94.9% | 89.5% | 76.2% | 90.9% | 86.5% | 81.6% | 75.6% | 85.1%
36 | COc1ccc(-c2cc(=O)c3c(O)cc(O[C@@H]4O[C@H](CO[C@@H]5O[C@@H](C)[C@H](O)[C@@H](O)[C@H]5O)[C@@H](O)[C@H](O)[C@H]4O)cc3o2)cc1O [Diosmin] | 90.8% and 97.8% | 89.9% | 94.8% | 101% | 97.6% | 92.4% | 90.4% | 92.4%
37 | O=CC(O)C(O)C(O)C(O)COC1OC(COC2OC(CO)C(O)C(O)C2O)C(O)C(O)C1O (centres undefined) [Manninotriose] | 112% and 107% | 110% | 97.8% | 97.1% | 103% | 104% | 108% | 104%
38 | O=C(Nc1cc(Cl)cc(Cl)c1O)c1c(O)c(Cl)cc(Cl)c1Cl [Oxyclozanide] | 96% and 91.7% | 97.8% | 97.2% | 108% | 99.1% | 103% | 102% | 99.9%
